Columns and labels:
Test in all cases: thermal shift delta Tm vs DMSO control; higher = stronger stabilization (binding)
Conditions in all cases: 12.5 µM; protein concentration 2 µM
LOC_OS01G01410-cb001 = tested on: LOC_OS01G01410-cb001
In short: (§1)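 Purified, E. coli-expressed rice kinase domain constructs were tested by differential scanning fluorimetry in 96-well plates: 19.5 μl of 2 μM kinase in 100 mM potassium phosphate pH 7.5, 150 mM NaCl, 10% glycerol, 5 × SYPRO Orange, plus compound in DMSO. Fluorescence was read from 25°C to 95°C at 0.05°C/s. Melting temperatures came from Boltzmann fits, and the shift is the triplicate mean relative to protein with DMSO alone.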

LOC_OS01G02750-cb003 = tested on: LOC_OS01G02750-cb003
In short: as §1

LOC_OS01G10900-cb004 = tested on: LOC_OS01G10900-cb004
In short: as §1

LOC_OS01G13800-cb001 = tested on: LOC_OS01G13800-cb001
In short: as §1

LOC_OS01G14860-cb001 = tested on: LOC_OS01G14860-cb001
In short: as §1

LOC_OS01G21960-cb002 = tested on: LOC_OS01G21960-cb002
In short: as §1

LOC_OS01G39600-cb002 = tested on: LOC_OS01G39600-cb002
In short: as §1

LOC_OS01G48390-cb002 = tested on: LOC_OS01G48390-cb002
In short: as §1

LOC_OS01G51400-cb002 = tested on: LOC_OS01G51400-cb002
In short: as §1

LOC_OS01G52050-cb004 = tested on: T1, LOC_OS01G52050-cb004
T1 sequence (whole entry): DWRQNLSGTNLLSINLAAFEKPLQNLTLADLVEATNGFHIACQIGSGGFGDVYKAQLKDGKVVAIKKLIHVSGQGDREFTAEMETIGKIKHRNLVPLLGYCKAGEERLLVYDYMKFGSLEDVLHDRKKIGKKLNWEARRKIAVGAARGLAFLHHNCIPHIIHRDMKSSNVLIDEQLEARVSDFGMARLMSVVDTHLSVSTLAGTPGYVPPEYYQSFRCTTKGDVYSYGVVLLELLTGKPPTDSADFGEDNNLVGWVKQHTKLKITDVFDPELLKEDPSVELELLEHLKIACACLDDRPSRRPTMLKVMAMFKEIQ
In short: as §1

SMILES	thermal shift delta Tm (LOC_OS01G01410-cb001) [°C]	thermal shift delta Tm (LOC_OS01G02750-cb003) [°C]	thermal shift delta Tm (LOC_OS01G10900-cb004) [°C]	thermal shift delta Tm (LOC_OS01G13800-cb001) [°C]	thermal shift delta Tm (LOC_OS01G14860-cb001) [°C]	thermal shift delta Tm (LOC_OS01G21960-cb002) [°C]	thermal shift delta Tm (LOC_OS01G39600-cb002) [°C]	thermal shift delta Tm (LOC_OS01G48390-cb002) [°C]	thermal shift delta Tm (LOC_OS01G51400-cb002) [°C]	thermal shift delta Tm (LOC_OS01G52050-cb004) [°C]
Cc1ccc(S(=O)(=O)/C=C/C#N)cc1	-0.23	-1.35	-0.53	-0.18	-0.19	0.75	-1.97	2.88	0.21	-1.44
CC1(C)CNc2cc(NC(=O)c3cccnc3NCc3ccncc3)ccc21 [Motesanib Diphosphate (AMG-706)]	1.13	0.81	0.63	0.38	0.51	0.76	-0.19	0.41	-0.07	-0.22
Cc1nc(Nc2cnn(C3CCNCC3)c2)nc2c1N(C)C(=O)c1cc3ccccc3cc1N2C	0.36	0.48	-0.09	0.39	-0.18	0.66	-1.52	0.62	0.18	0.38
Cc1ccc(Nc2cc(N[C@@H]3CCCC[C@@H]3N)nnc2C(N)=O)nc1C	1.14	1.56	0.34	0.15	4.3	1.71	0.06	0.5	0.36	4.19
Cc1cc2c(F)c(Oc3ncnn4cc(OC[C@@H](C)O)c(C)c34)ccc2[nH]1	1.69	0.24	0.93	0.42	0.41	0.22	0.2	0.6	0	0.2
CCOC(=O)c1cnc2ccc(-c3cncc(NS(=O)(=O)c4ccccc4)c3)cn12	1.19	2.3	1.17	0.29	0.13	1.06	0.33	0.35	0.6	0.54
Cc1cc([C@@H](C)Nc2ccccc2C(=O)O)c2nc(N3CCOCC3)cc(=O)n2c1	0.29	1.55	0.27	0.31	0.56	1.03	0.03	0.29	0.07	0.43
CN(c1ccccc1CNc1nc(Nc2ccc3c(c2)CC(=O)N3)ncc1C(F)(F)F)S(C)(=O)=O	2.5	7.01	2.35	0.34	5.2	2.72	8.33	3.62	1.93	8.95
COc1cc(N2CCC(N(C)C)CC2)ccc1Nc1ncc(Cl)c(Nc2ccccc2P(C)(C)=O)n1	0.42	-0.8	0.79	-0.94	0.31	1.95	-6.92	0.54	0.25	3.85
Cc1ccc(-n2nc(C(C)(C)C)cc2NC(=O)NCc2cc(F)ccc2Oc2ccc3c(cnn3CCO)c2)cc1 [Pexmetinib (ARRY-614)]	0.56	1.41	0.65	-0.01	0.85	1.27	0.75	1.8	0.36	1.87
NC(=O)c1ccc2nc(-c3ccc(Oc4ccc(Cl)cc4)cc3)[nH]c2c1 [Chk2 Inhibitor II (BML-277)]	0.54	1.86	2.68	-0.46	0.95	0.75	0.45	1.43	0.88	1.84
CCCNC(=O)Nc1ccc(Oc2ncnc3cc(OC)c(OC)cc23)cc1Cl	0.04	0.33	-0.21	-0.35	-0.27	0.37	0.76	0.53	-0.13	1.02
C=CC(=O)Nc1cccc(Nc2nc(Nc3ccc(Oc4ccnc(C(=O)NC)c4)cc3)ncc2F)c1	4.52	1.34	1.05	0.7	4.66	2.14	1.74	0.98	0.31	3.1
Clc1ccc(C2(c3ccc(-c4cn[nH]c4)cc3)CCNCC2)cc1	0.09	0.73	0.17	0.44	0.54	0.46	-0.39	0.45	0	0.38
S=C(NCc1ccc2c(c1)OCO2)N1CCN(c2ncnc3c2oc2ccccc23)CC1 [Amuvatinib (MP-470)]	0.66	-0.56	0.77	1.03	0.42	0.46	0.21	0.88	0.31	1.3
C[C@@H](Nc1cc(F)cc(F)c1)c1cc(C(=O)N(C)C)cc2c(=O)cc(N3CCOCC3)oc12	0.11	1.11	0.28	0.04	0.22	-0.4	-0.77	0.46	0.01	-0.12
CC(C)(CO)n1cc(C(=O)c2cncc(NC(=O)Cc3ccc(Cl)cn3)c2)c2cnc(N)nc21	0.23	0.58	0.35	0.55	0.5	0.13	0.32	0.37	-0.05	2.82
CNC(=O)c1ccccc1Sc1ccc2c(/C=C/c3ccccn3)n[nH]c2c1 [Axitinib]	2	0.59	0.25	-0.18	0.29	0.14	1.08	0.12	0.04	0.17
O=C(Nc1ccc(OC(F)(F)F)cc1)c1sccc1NCc1ccnc2ccccc12	1.17	2.66	0.51	0.57	0.78	0.12	1.45	1	0.94	3.68
CC(C)(C)NC(=O)c1cncn1C1CCN(c2ccc(-c3nnc(C(F)(F)F)o3)cn2)CC1	0.22	0.89	0.11	-0.25	0.2	0.13	-0.63	0.3	0.06	0.97

Reference: the supplement of paper PMC9694430
